Results on 40 molecules are retold here after PubChem BioAssay (Tox21).

Records with an inconclusive call do not appear. Entries that show only a call come without a potency. Active and inactive are the calls of the source. The call rests on the fitted dose curve.

The nature of this assay: qHTS assay to identify small molecule agonists of the AP-1 signaling pathway - cell viability counter screen (AID 1159525). Further: nearly all actives have a fitted effect of over 55% in size. The settings on record: ME-180 (cervical carcinoma) AP-1-bla cells viability, ATP luminescence, 5 h; series mostly up to 76.8 µM. An excerpt: National Center for Advancing Translational Sciences [NCATS]
NIH Chemical Genomics Center [NCGC]
U.S. Environmental Protection Agency [EPA]
National Institutes of Environmental Health Sciences [NIEHS]
National Toxicology Program [NTP]
U.S. Food and Drug Administration [FDA]
Activator protein-1 (AP-1), a transcription factor, plays an important role in tumor genesis by regulating genes involved in cell proliferation, differentiation, apoptosis, and angiogenesis. AP-1 activity is induced by a complex network of signaling pathways that involves extracellular signals, such as growth factors. The AP-1 protein complex formed from c-Fos and c-Jun binding to the AP-1 response element results in transcriptional activation of genes containing such elements within their promoter.
Low molecular weight molecules have been discovered and developed to modulate various components of these signaling pathways, for example, MAP kinase inhibitors. However, many points of pathway modulation remain untested due to the lack of chemical probes making this signaling locus of general interest.
Using a beta-lactamase reporter-gene under control of the AP-1 response element, a cell-based assay [CellSensor(TM) AP-1-bla ME-180 developed by Invitrogen Corp.] was used to measure EGF-induced signaling. The Tox21 10K library compounds were measured for their ability to positively modulate the action of EC50 EGF on reporter gene activity. Compounds were screened in a 15-pt titration series in 1536-well format. The cytotoxicity of the Tox21 compound library against this cell line was tested in parallel by measuring the intra cellular ATP content in the same wells.
Tox21 Assay Protocol Summary:
2500 cells/5uL in Opti-MEM medium containing 0.5% dialyzed FBS, 0.1 mM NEAA, 1 mM sodium pyruvate and 10 mM HEPES was dispensed into 1536-well black wall/clear bottom plates using a Multidrop dispenser and cells were cultured at 37 degrees Celsius overnight. Next day 23 nL of compounds dissolved in DMSO, positive controls or DMSO were delivered to each well using a pin tool. The plates were incubated at 37 degrees Celsius for 5 hours. 1 uL of LiveBLAzerTM B/G FRET substrate (Solution A+B+C+D) was added to each well using a Flying Reagent Dispenser. After incubated at room temperature for 2.5 hours the plates were measured on an EnVision plate reader at Excitation 405nm, Emission1=460nm and Emission 2=530nm. The %Activity was determined from the ratio of 460nm/530nm.
After the plates were read for Beta-Lactamase assay on Envision; 3 ul Cell Titer Glo (Promega) was added to measure the cytotoxicity and the plates were then incubated at RT in dark for 30 min. The luminescence was read on ViewLux (Perkin Elmer, Shelton, CT) using 6 sec exposure. ViewLux data was expressed as relative luminescence units.
For primary data analysis, raw plate reads for each titration point were first normalized relative to […] EGF control (100%) and DMSO only wells (basal, 0%).
For primary data analysis for viability assay, raw plate reads for each titration point were first normalized Tetra n-octyl ammonium bromide control (-100%) and DMSO (control, 100%).
Turning to `CN=C=S`, the Potency result is “inactive”.

Consider `Cc1cc(-c2cc(C)c(N)c(C)c2)cc(C)c1N`, for which the Potency entry is “inactive”.

With `CC(C#N)CCC#N` (stereo not given), the Potency entry was “inactive”.

Turning to `CC(=O)C=C(C)C`, the Potency result is “inactive”.

On to `CCOP(=S)(OCC)SCCSCC`, for which the Potency entry was “inactive”.

Turning to `[N-]=[N+]=[N-]`, the Potency result was “inactive”.

On to `O=S(=O)(c1ccc(O)cc1)c1ccc(O)cc1`, for which the Potency result was “inactive”.

Take `Cc1cccc([N+](=O)[O-])c1`: the Potency entry is “inactive”.

Turning to `COC(=O)NC(=S)Nc1ccccc1NC(=S)NC(=O)OC`, the Potency result was “inactive”.

On to `Cn1cc(-c2ccccc2)c(=O)c(-c2cccc(C(F)(F)F)c2)c1`, for which the Potency entry was “inactive”.

Turning to `O=c1n(Cl)c(=O)n(Cl)c(=O)n1Cl`, the Potency result is “inactive”.

On to `Nc1ccc(Oc2ccc(N)cc2)cc1`, for which the Potency result was “inactive”.

For `COC(=O)NS(=O)(=O)c1ccc(N)cc1`, the Potency entry is “inactive”.

On to `CCCN(CCC)c1c([N+](=O)[O-])cc(C(F)(F)F)cc1[N+](=O)[O-]`, for which the Potency entry was “inactive”.

Turning to `Cc1ccccc1O`, the Potency result is “inactive”.

`CN(C)CCO`: the Potency result was “inactive”.

Regarding `CCC[CH2][Sn]([Cl])([Cl])[Cl]`, the Potency result was “inactive”.

As for `Clc1ccccc1Cl`, the Potency result is “inactive”.

For the molecule `c1ccc(-c2ccccc2)cc1`, the Potency result is “inactive”.

On to `O=C1CCCN1`, for which the Potency entry was “inactive”.

Turning to `CC(C)(C)C(O)(CCc1ccc(Cl)cc1)Cn1cncn1` (stereo not given), the Potency entry was “inactive”.

`c1ccc2c(c1)oc1ccccc12`: the Potency result was “inactive”.

In the case of `CON(C)C(=O)Nc1ccc(Cl)c(Cl)c1`, the Potency result is “inactive”.

As for `Nc1ccccc1C(=O)O`, the Potency entry was “inactive”.

Regarding `c1ccc2c(c1)Oc1ccccc1O2`, the Potency result is “inactive”.

With `NCC(O)c1ccc(O)cc1` (stereo not given), the Potency result is “inactive”.

With `CCCN(CCC)N=O`, the Potency entry was “inactive”.

In the case of `CCNc1nc(NC(C)(C)C)nc(SC)n1`, the Potency entry is “inactive”.

Turning to `COP(N)(=O)SC` (stereo not given), the Potency entry was “inactive”.

Turning to `O=S(=O)(c1ccc(Cl)cc1)c1cc(Cl)c(Cl)cc1Cl`, the Potency entry is “inactive”.

For `CC(C)OC(=O)Nc1ccccc1`, the Potency result was “inactive”.

Turning to `Cc1[nH]c(=O)n(C(C)(C)C)c(=O)c1Cl`, the Potency entry is “inactive”.

For `CCCCCCCCCCCC#N`, the Potency result was “inactive”.

Take `C[C@]12CC[C@H]3[C@@H](CC[C@@]45O[C@@H]4C(O)=C(C#N)C[C@]35C)[C@@H]1CC[C@@H]2O`: the Potency result was “inactive”.

Turning to `COC(=O)c1ccccc1N`, the Potency entry is “inactive”.

As to `OCCN(CCO)CCO`, the Potency result was “inactive”.

With `CC(NC(C)(C)C)C(=O)c1cccc(Cl)c1` (stereo not given), the Potency entry was “inactive”.

Take `CC(C)(C)OOC(=O)c1ccccc1`: the Potency result was “inactive”.

As to `O=[N+]([O-])c1ccccc1`, the Potency entry was “inactive”.

With `C=CC(N)=O`, the Potency result is “inactive”.
